Several values for one entry are separate records, joined by “and”; a condition that tells them apart may be missing. Equal entries are not always repeated. Inconclusive results are not listed. More than one record can exist for a structure, and the calls need not agree. Activity calls are given as the source filed them. The call rests on the fitted dose curve; in most records, active means well fitted curve in the direction sought with a large enough effect in the repeat runs; inconclusive means weak or mixed curves; inactive means no such curve, though single readings can be large; an effect the other way counts as inactive or inconclusive.
What was measured:
[1] = qHTS RealTime-Glo MT Cell Viability Assay in HEK293 cells - 0 hour (AID 1224880); further: nearly all actives have a fitted effect of over 45% in size; further: potency means the concentration at half of the fitted maximal effect; on activity change, negative = cytotoxicity: top concentration of the series differs between compounds
In short: (§1)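 Cells were seeded together with NanoLuc luciferase and a prosubstrate that viable cells reduce to a luciferase substrate. After a 5 h incubation at 37 C/5% CO2, compounds were added and luminescence was measured repeatedly during 40 h of treatment.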

[2] = A CellTox Green Cytotoxicity Assay to monitor cytotoxicity in HEK293 cells - 32 hour (AID 1224881); further: nearly all actives have a fitted effect of over 40% in size; further: potency means the concentration at half of the fitted maximal effect
In short: (§2)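 Nonlytic real-time cytotoxicity: HEK293 + CellTox Green reagent plated, 5 h preincubation, pintool compound addition (23 nL in DMSO), 37 C for 40 h, fluorescence measured at successive time points.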

[3] = A CellTox Green Cytotoxicity Assay to monitor cytotoxicity in HepG2 cells - 0 hour (AID 1224882); further: nearly all actives have a fitted effect of over 35% in size; further: potency means the concentration at half of the fitted maximal effect
In short: (§3)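 Read-out is fluorescence of a cyanine dye excluded from live cells that stains DNA of dead HepG2 cells, with signal proportional to cytotoxicity. Plates were read at 0, 8, 16, 24, 32 and 40 h after compound addition.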

[4] = A CellTox Green Cytotoxicity Assay to monitor cytotoxicity in HepG2 cells - 32 hour (AID 1224883); further: nearly all actives have a fitted effect of over 50% in size; further: potency means the concentration at half of the fitted maximal effect
In short: as §3

[5] = qHTS RealTime-Glo MT Cell Viability Assay in HepG2 cells - 16 hour (AID 1224885); further: nearly all actives have a fitted effect of over 50% in size; further: potency means the concentration at half of the fitted maximal effect
In short: (§4)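 Compound treatment began 5 h after plating HepG2 cells (600/well) with NanoLuc luciferase and prosubstrate. Plates stayed at 37 C for 40 h; luminescence was captured at six time points, 0 h through 40 h.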

[6] = qHTS RealTime-Glo MT Cell Viability Assay in HEK293 cells - 24 hour (AID 1224886); further: nearly all actives have a fitted effect of over 50% in size; further: potency means the concentration at half of the fitted maximal effect; on activity change, negative = cytotoxicity: top concentration of the series differs between compounds
In short: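 Quantitative high-throughput screen of the Tox21 10K library in HEK293: cells and RealTime-Glo reagents plated together, compound added at 5 h, luminescence monitored through 40 h at 37 C.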

[7] = qHTS RealTime-Glo MT Cell Viability Assay in HEK293 cells - 8 hour (AID 1224887); further: nearly all actives have a fitted effect of over 50% in size; further: potency means the concentration at half of the fitted maximal effect; on activity change, negative = cytotoxicity: top concentration of the series differs between compounds
In short: as §1

[8] = A CellTox Green Cytotoxicity Assay to monitor cytotoxicity in HEK293 cells - 16 hour (AID 1224888); further: nearly all actives have a fitted effect of over 35% in size; further: potency means the concentration at half of the fitted maximal effect
In short: as §2

[9] = qHTS RealTime-Glo MT Cell Viability Assay in HepG2 cells - 0 hour (AID 1224889); further: nearly all actives have a fitted effect of over 50% in size; further: potency means the concentration at half of the fitted maximal effect
In short: as §4

[10] = A CellTox Green Cytotoxicity Assay to monitor cytotoxicity in HEK293 cells - 8 hour (AID 1224884); further: nearly all actives have a fitted effect of over 35% in size
In short: as §2
On the % scale 0 is the no-effect control and ±100 the full control effect.

CCCCC(CC)CN (stereo not given)
inactive: Potency [1] | Potency [2] | Potency [3] | Potency [4] | Potency [5] | Potency [6] | Potency [7] | Potency [8] | Potency [9]

CCN(CC)CCNC(=O)COc1ccc(OC)cc1
inactive: Potency [1] | Potency [2] | Potency [3] | Potency [4] | Potency [5] | Potency [6] | Potency [7] | Potency [8] | Potency [9]

CC[C@]1(O)C[C@H]2CN(CCc3c([nH]c4ccccc34)[C@@](C(=O)OC)(c3cc4c(cc3OC)N(C=O)[C@H]3[C@@](O)(C(=O)OC)[C@H](OC(C)=O)[C@]5(CC)C=CCN6CC[C@]43[C@@H]65)C2)C1
inactive: Potency [1] | Potency [2] | Potency [3] | Potency [10] | Potency [5] | Potency [8] | Potency [9]

O=c1c(O)c(-c2ccc(O)cc2)oc2cc(O)cc(O)c12
inactive: Potency [1] | Potency [2] | Potency [3] | Potency [4] | Potency [10] | Potency [5] | Potency [8] | Potency [9]

C[C@]12CC[C@@H]3c4ccc(O)cc4CC[C@H]3[C@@H]1CC[C@@H]2OC(=O)CCC1CCCC1
active: Potency [2] 54.9 µM | Potency [4] 49 µM and 23.9 µM
43.6 µM (active) and inactive: Potency [6]
inactive: Potency [1] | Potency [3] | Potency [9]
49 µM (active) and inactive: Potency [5] | Potency [7]

C=CC(C)(CCC=C(C)C)OC(=O)CC(C)C (stereo not given)
inactive: Potency [1] | Potency [2] | Potency [3] | Potency [4] | Potency [5] | Potency [6] | Potency [7] | Potency [8] | Potency [9]

CC1(C)S[C@@H]2[C@H](NC(=O)C(c3ccccc3)S(=O)(=O)O)C(=O)N2[C@H]1C(=O)O (stereo not given in full)
inactive: Potency [1] | Potency [2] | Potency [3] | Potency [4] | Potency [5] | Potency [6] | Potency [7] | Potency [8] | Potency [9]

CC(=O)N/N=C/c1ccc([N+](=O)[O-])o1
inactive: Potency [1] | Potency [2] | Potency [3] | Potency [4] | Potency [5] | Potency [7] | Potency [8] | Potency [9]

COc1ccccc1NC(=O)c1cc2ccccc2cc1O
active: Potency [6] 34.7 µM | Potency [7] 34.7 µM
inactive: Potency [1] | Potency [2] | Potency [3] | Potency [4] | Potency [10] | Potency [8] | Potency [9]

O=[N+]([O-])c1ccc(Nc2ccc(Nc3ccccc3)c(S(=O)(=O)O)c2)c([N+](=O)[O-])c1
inactive: Potency [1] | Potency [2] | Potency [3] | Potency [4] | Potency [5] | Potency [6] | Potency [7] | Potency [8]

CCCCN(CCN(CCCC)C(=O)N1CCOCC1)C(=O)N1CCOCC1
inactive: Potency [1] | Potency [2] | Potency [3] | Potency [4] | Potency [5] | Potency [6] | Potency [7] | Potency [8] | Potency [9]

CCOc1ccccc1O[C@H](c1ccccc1)[C@H]1CNCCO1
inactive: Potency [1] | Potency [2] | Potency [3] | Potency [10] | Potency [5] | Potency [6] | Potency [7] | Potency [8]

CC(C)(C)C(=O)C(=O)O
inactive: Potency [1] | Potency [2] | Potency [3] | Potency [10] | Potency [5] | Potency [6] | Potency [9]

COc1cc(N)c(Cl)cc1C(=O)NC1CCN(CCCOc2ccc(F)cc2)CC1OC (stereo not given)
inactive: Potency [1] | Potency [2] | Potency [3] | Potency [10] | Potency [5] | Potency [9]
active: Potency [6] 3.01 µM | Potency [7] 3.01 µM

C=CC(=O)OCC1CC2CC1C1CCC(COC(=O)C=C)C21 (stereo not given)
active: Potency [2] 49 µM | Potency [4] 43.6 µM
inactive: Potency [1] | Potency [3] | Potency [10] | Potency [8] | Potency [9]

O=Cc1c2ccccc2c(Cl)c2ccccc12
inactive: Potency [1] | Potency [2] | Potency [3] | Potency [4] | Potency [10] | Potency [5] | Potency [8] | Potency [9]

CCC(C)COC(=O)CC(C)C (stereo not given)
active: Potency [4] 54.9 µM
inactive: Potency [1] | Potency [2] | Potency [3] | Potency [5] | Potency [6] | Potency [7] | Potency [8] | Potency [9]

COC(=O)C1=C(C)NC(C)=C(C(=O)O[C@@H]2CCCN(Cc3ccccc3)C2)[C@@H]1c1cccc([N+](=O)[O-])c1
inactive: Potency [2] | Potency [3] | Potency [4] | Potency [10] | Potency [6] | Potency [8]
active: Potency [1] 8.49 µM | Potency [9] 5.35 µM

CC1=C(Br)C(=O)C(Br)=C/C1=C(/c1ccccc1S(=O)(=O)O)c1cc(Br)c(O)c(Br)c1C
inactive: Potency [2] | Potency [3] | Potency [4] | Potency [5] | Potency [6] | Potency [7]
active: Potency [1] 33.3 µM

Cc1cc(=O)c2c(O)c3c(O)cc(=O)c4c3c3c(cc(O)c1c23)C(C)(C)C=4O
active: Potency [2] 5.22 µM | Potency [3] 4.65 µM | Potency [4] 4.14 µM | Potency [8] 7.37 µM
inactive: activity change, negative = cytotoxicity [1] 0.327% [at 15.8 µM] | activity change, negative = cytotoxic [5] -19% [at 15.8 µM] | activity change, negative = cytotoxicity [7] 3.53% [at 15.8 µM] | activity change, negative = cytotoxicity [9] -2.14% [at 15.8 µM]

CCOC(=O)c1ccc(I)cc1
active: Potency [2] 35 µM
inactive: Potency [1] | Potency [3] | Potency [4] | Potency [10] | Potency [5] | Potency [9]

C=C1CCC2CC1C2(C)C (stereo not given)
inactive: Potency [1] | Potency [2] | Potency [3] | Potency [4] | Potency [5] | Potency [6] | Potency [7] | Potency [9]

CC(C)=CC(=O)C=C(C)C
inactive: Potency [1] | Potency [2] | Potency [3] | Potency [4] | Potency [5] | Potency [6] | Potency [7] | Potency [8] | Potency [9]

Clc1ccc(Nc2nnc(Cc3ccncc3)c3ccccc23)cc1
inactive: Potency [1] | Potency [2] | Potency [3] | Potency [4] | Potency [10] | Potency [8] | Potency [9]

COC(=O)[C@H]1[C@H]2C[C@@H]3c4[nH]c5cc(OC)ccc5c4CCN3C[C@H]2C[C@@H](OC(=O)/C=C/c2ccc(O)c(OC)c2)[C@@H]1OC
active: Potency [2] 19 µM | Potency [3] 26.8 µM | Potency [4] 23.9 µM | Potency [8] 16.9 µM
inactive: Potency [1] | Potency [5] | Potency [9]

CC(C)C(O)(c1ccc(OC(F)(F)F)cc1)c1cncnc1 (stereo not given)
inactive: Potency [1] | Potency [2] | Potency [3] | Potency [4] | Potency [10] | Potency [5] | Potency [7] | Potency [9]

OC1(c2ccccc2)CCNCC1
inactive: Potency [1] | Potency [2] | Potency [3] | Potency [4] | Potency [5] | Potency [6] | Potency [7] | Potency [9]

CCCCCC#CC(=O)OC
inactive: Potency [1] | Potency [2] | Potency [3] | Potency [4] | Potency [5] | Potency [7] | Potency [8] | Potency [9]

CCOC(=O)c1ccc(C#Cc2ccc3c(c2)C(C)(C)CCS3)nc1
inactive: Potency [1] | Potency [2] | Potency [3] | Potency [10] | Potency [5] | Potency [8]

C/C=C\C/C=C/CCCCCCCCOC(C)=O
inactive: Potency [1] | Potency [2] | Potency [3] | Potency [4] | Potency [5] | Potency [6] | Potency [8]

C=COCC(C)C
inactive: Potency [1] | Potency [2] | Potency [3] | Potency [4] | Potency [10] | Potency [5] | Potency [8]

CCC(OCCCOC)OC(C)=O (stereo not given)
inactive: Potency [1] | Potency [2] | Potency [3] | Potency [4] | Potency [5] | Potency [6] | Potency [7] | Potency [9]

NC1[C@H]2CN(c3nc4c(cc3F)c(=O)c(C(=O)O)cn4-c3ccc(F)cc3F)C[C@@H]12 (stereo not given in full)
inactive: Potency [1] | Potency [2] | Potency [3] | Potency [4] | Potency [5] | Potency [6] | Potency [7] | Potency [9]

CC(C)(c1ccccc1)c1ccccc1
active: Potency [2] 51.1 µM
inactive: Potency [1] | Potency [3] | Potency [4] | Potency [5] | Potency [6] | Potency [9]

Cc1ccc2c(Br)cc(Br)c(O)c2n1
inactive: Potency [1] | Potency [2] | Potency [3] | Potency [4] | Potency [10] | Potency [5] | Potency [8] | Potency [9]

Oc1c(I)cc(I)c2cccnc12
inactive: Potency [1] | Potency [2] | Potency [3] | Potency [4] | Potency [5] | Potency [7] | Potency [8] | Potency [9]

CC(=O)c1ccc([N+](=O)[O-])cc1
inactive: Potency [1] | Potency [2] | Potency [3] | Potency [4] | Potency [5] | Potency [6] | Potency [7] | Potency [8] | Potency [9]

NCCNCCO
inactive: Potency [1] | Potency [2] | Potency [3] | Potency [4] | Potency [5] | Potency [6] | Potency [8] | Potency [9]

CCOC(=O)C1=C(C)NC(C)=C(C(=O)OC)C1c1cccc(Cl)c1Cl (stereo not given)
active: Potency [1] 5.35 µM | Potency [5] 19 µM | Potency [9] 6.74 µM
inactive: Potency [2] | Potency [3] | Potency [4] | Potency [10] | Potency [7] | Potency [8]

From PubChem BioAssay (Tox21)
